Bioassay records deposited in PubChem by National Center for Advancing Translational Sciences (NCATS).
DT40 TDP1 CPT: qHTS for Inhibitors of human tyrosyl-DNA phosphodiesterase 1 (TDP1): qHTS in cells in presence of CPT; chicken DT40 Tdp1-/-;hTDP1 cells + 20 nM CPT, ATP luminescence, 48 h; Potency, µM (top dose mostly 46.2 µM), without a hit: at the highest dose activity change, negative = growth inhibition, hits mostly inhibitors; 420,000 compounds, 12% hits; AID 686979, 2013; further: potency means the concentration at half of the fitted maximal effect; nearly all actives have a fitted effect of over 55% in size
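Chicken DT40 Tdp1-/- cells stably complemented with human TDP1 were seeded at 400 cells/well in medium containing 20 nM camptothecin, exposed to pin-transferred compounds, and grown at 37 °C for at least 48 hr. Viability was read as ATP luminescence.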
TDP1 cell noCPT: qHTS for Inhibitors of human tyrosyl-DNA phosphodiesterase 1 (TDP1): qHTS in cells in absence of CPT; DT40 Tdp1-/- hTDP1 cells, no CPT, ATP luminescence, 48 h; Potency, µM (highest dose often 46.2 µM), for the others: at the top dose activity change, negative = growth inhibition, actives largely listed as inhibitors; 420,000 compounds, 15% hits; further: potency means the concentration at half of the fitted maximal effect; nearly all actives have a fitted effect of over 55% in size
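Camptothecin absent (DMSO only). Human TDP1-complemented DT40 knockout cells, 400 cells/well, 37 °C for minimum 48 hr; ATP measured via CellTiter-Glo, 30 min dark incubation, luminescence.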
HT1080 IDH1KD tx: qHTS for induction of synthetic lethality in tumor cells producing 2HG: qHTS for the HT-1080-IDH1KD cell line. 360,000 compounds, 2% hits. Potency, µM (doses to about 46.1 µM), inactives show at the top dose activity, negative = toxicity, actives largely listed as cytotoxic. HT-1080 IDH1 knockdown viability, ATP luminescence, 48 h;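 further: potency means the concentration at half of the fitted maximal effect; 0% = DMSO wells and -100% = cell-free medium wells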
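CellTiter-Glo luminescence after 48 h compound exposure at 37 degrees C of IDH1-knockdown HT-1080 cells in 5% FBS RPMI. %Activity scaled between DMSO wells and cell-free media wells, with curves fitted and assigned curve classes.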
uPA generation: qHTS for Inhibitors of Cell Surface uPA Generation. cell surface uPA generation assay, qHTS. Potency, µM (series often up to 38.3 µM), for inactives: at the highest dose activity change, negative = inhibition, hits mostly inhibitors. 330,000 compounds, 0.31% hits. AID 540303, 2011; active means well fitted inhibition curve with a large enough effect; inconclusive means small, poorly fitted or top-dose-only effect; inactive means no such curve, though single readings can be large or run the other way; tested in mouse RAW 264.7 cells; further: potency means the concentration at half of the fitted maximal effect; nearly all actives have a fitted effect of over 55% in size
IL-1B inflam inh: qHTS for Inhibitors of Inflammasome Signaling: IL-1-beta AlphaLISA Primary Screen. THP-1 LPS/ATP IL-1B secretion, AlphaLISA, 16 h; active compounds read low. 360,000 compounds, 4.7% hits. AID 743279, 2014. activity change, % at 57.5 µM; in the data active means activity change below about -50%; inconclusive means mostly about -30% to -49%
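Secreted IL-1B measured by AlphaLISA bead assay after 16 h compound exposure of THP-1 cells; compounds (final up to 57.5 uM) added 1 h before LPS (250 ng/mL) and ATP (1.25 mM) stimulation; lower signal means less secretion.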
HT1080-NT tox: qHTS for induction of synthetic lethality in tumor cells producing 2HG: qHTS for the HT-1080-NT fibrosarcoma cell line | HT-1080-NT fibrosarcoma viability, CellTiter-Glo ATP luminescence, 48 h | Potency, µM (series often up to 46.1 µM), for inactives: at the highest dose activity, negative = less viability, actives largely listed as cytotoxic | 360,000 compounds, 1.6% hits;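 further: NT is the 2HG producing partner of a matched IDH1 knockdown line; potency means the concentration at half of the fitted maximal effect; 0% = DMSO-treated cells and -100% = media-only wells without cells; nearly all actives have a fitted effect of over 55% in size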
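Viability of the 2HG-overproducing fibrosarcoma line after 48 hours of compound exposure at 37 degrees C was determined by luminescence with CellTiter-Glo, and concentration-effect curves were then fitted and categorized.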
* marks the source's active call; other numbers are inactive results; ? = inconclusive; / = no result shown. Shown are actives, neighbours in structure and some others; about 19% of the full set was active somewhere. Unless noted, the call rests on the fitted dose curve; in most records, active means well fitted curve in the direction sought with a large enough effect; inconclusive means small, poorly fitted or top-dose-only effect, or another doubt; inactive means no such curve, though single readings can be large; an effect the other way counts as inactive or inconclusive. Unless noted, on the % scale 0 is the no-effect control and ±100 the full control effect.

SMILES | DT40 TDP1 CPT | TDP1 cell noCPT | HT1080 IDH1KD tx | uPA generation | IL-1B inflam inh | HT1080-NT tox
CC12C=CC(=O)C=C1CCC1C2C(=O)CC2(C)C(=O)CCC12 (stereo not given) | 9% | -3% | 10% | -1% | 0 | 16%
C=CCCC1(C2=CCCCC2)C(=O)NC(=O)NC1=O | 1% | -1% | 7% | 5% | 21 | 9%
O=c1[nH]c(O)c(/C=C2/C=CC(c3cc(Cl)ccc3Cl)=N2)c(=O)[nH]1 | 5.8µM* | 6.5µM* | -8% | 1% | 20 | 0%
CC(C)c1nn2c(=O)cc(COC(=O)Cc3ccccc3)nc2s1 | -8% | -5% | / | / | / | /
CCCNC(=O)c1c(N)n(Cc2ccco2)c2nc3ccccc3nc12 | 23µM* | ? | ? | / | -89* | 11µM*
Nc1ccccc1 | -17% | -19% | / | / | / | /
c1ccc(CNc2ncnc3nc[nH]c23)cc1 | ? | ? | -21% | 9% | 5 | -4%
Cc1cccc(N=Nc2ccc(N(C)C)cc2)c1 | -3% | -19% | 2% | -12% | -22 | 0%
COC(=O)C1=C(C(=O)OC)SC2(S1)C(C(=O)OC)=C(C(=O)OC)Sc1c2ssc1=O | 0.092µM* | 0.18µM* | 1.2µM* | -8% | -95* | 5.2µM*
Cc1nn2c(=O)cc(COC(=O)c3ccccc3NC(=O)c3cccs3)nc2s1 | 9.2µM* | 10µM* | / | / | / | /
CN(Cc1ccc(OC(F)F)cc1)Cc1nc2c(Br)cc(Br)cc2c(=O)[nH]1 | ? | 16µM* | 3% | 14% | 7 | 4%
CN(C(=O)Oc1ccc(Cl)c2cccnc12)c1ccccc1 | -15% | -15% | 19% | 3% | -9 | 16%
O=[N+]([O-])c1ccc(N2CCCC2)c2ncccc12 | -10% | 4% | 6% | 0% | -9 | 25%
COC(=O)C1=C(c2cccc(OCc3ccccc3)c2)C[C@@H]2CC[C@H]1N2C(=O)NCCOc1ccccc1 | ? | 21µM* | -12% | ? | -14 | -7%
Cc1ccc(Cn2nc(C(=O)Nc3ccc(Br)cc3)cc2C)cc1 | ? | 12µM* | ? | -8% | 34 | -6%
O=C(Nc1ccc(N2CCCC2)cc1)c1ccccc1[N+](=O)[O-] | ? | ? | 0% | ? | -5 | 6%
CN(C(=O)Cc1ccc(Cl)c(Cl)c1)C(CN1CCCC1)c1cccc(N=C=S)c1 (stereo not given) | 5.2µM* | 3.3µM* | / | / | / | /
O=P(NC(c1ccccc1)c1ccccc1)(Oc1ccccc1)Oc1ccccc1 | ? | ? | -12% | -1% | 10 | -5%
CC(C)NC[C@@H](O)c1ccc(O)c(O)c1 | ? | ? | 4% | -46% | ? | 17%
CCOC(=O)C1(c2ccccc2)CCN(CCC(=O)Nc2ccc(OC)cc2)CC1 | ? | ? | -9% | / | -15 | -12%
